Compounds without any hit were thinned out: in the full panel of roughly 83,000, 20% have a hit.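 Results are percent growth after 48 hours of single-concentration exposure. 100 means growth as in untreated cells, lower positive values show inhibition; negative values down to -100 show cell death.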 Activity calls are given as the source filed them.

The test system of this test is UO-31 renal. The test can be described thus: NCI-60 one-dose screen, 48 h (100 = growth as untreated, 0 = no growth, -100 = all killed). To be noted: 10 µM unless noted. The method, then: Growth inhibition of the UO-31 human tumor cell line is measured as a screen for anti-cancer activity. Cells are grown in 96 well plates and exposed to the test compound for 48 hours. Compounds are tested at a single concentration, which is 10^-5 M for most compounds. The reported endpoint is percent growth (GI% or GIPRCNT), where numbers from 0 - 100% represent growth inhibition, and numbers from -100% - 0 represent cell death. For example, a value of 40 represents 60% growth inhibition. A value of 0 means no net growth occurred over the course of the experiment. A value of -40 indicates 40% of cells at the beginning of the experiment died by the end of the experiment. A value of -100 means all cells are dead at the end of the experiment.
NCI-60 Human Tumor Cell Lines Screen was performed using the standard one-dose NCI protocol, which is described in more detail at https://dtp.cancer.gov/discovery_development/nci-60/default.htm.
Compounds with GIPRCNT values below 10 were considered active. Activity score was based on GIPRCNT using the following formula: […]
Score is 0 for GIPRCNT values of 100 or above, 50 for GIPRCNT values of 0, and 100 for GIPRCNT values of -100.
For `O=[N+]([O-])CC(c1ccccc1)c1c[nH]c2ccccc12` (stereo not given), the growth is 67.3% (inactive).
Under `CNC(=O)c1cncc(Cn2nc(C)c(NC(=O)c3ccc(COc4ccc(C(F)(F)F)cc4C)cc3)c2C)c1` stands 58.6% (inactive); under `COc1cc(C(=O)Nc2cc3c(cc2Oc2cc(C)cc(C)c2)C(=O)N(C)[C@@H](CC(=O)N(C)O)C(=O)N3)c(Br)c(OC)c1OC`, -32.4% (active).
Under `O=C1CC(=O)OC(c2ccc([N+](=O)[O-])cc2)O1` stands -88.2% (active); under `O=Cc1ccc(-c2cn3ccnc3c(-c3ccc4ncn(Cc5ccccc5)c4c3)n2)cc1`, 17.8% (inactive); under `O=[N+]([O-])CC(c1ccccc1F)c1c[nH]c2ccccc12` (stereo not given), 71.9% (inactive).
For the compound `O=S(=O)(NCCNc1nccc(-c2c(-c3cccc(O)c3)nc3occn23)n1)c1ccccc1`, the growth was 101% (inactive).
Next, `COc1cccc(-c2nc3occn3c2-c2ccnc(NCCCNS(=O)(=O)c3ccc(C(F)(F)F)cc3)n2)c1`: 71.5% (inactive); `O=C(CCN1CCCC1)Nc1ccc2c(NCCCc3ccccc3)c3ccccc3nc2c1`: 31.8% (inactive).
Under `COc1cc(-c2n/c(=C\c3c(O)[nH]c4ccc(Cl)cc34)cc3c2=Nc2ccccc2-3)ccc1F` stands -61.4% (active); under `COc1ccc(C(=O)Nc2cccc(C3CCc4c(cc(OC)c(OC)c4OC)O3)c2)cc1` (stereo not given), 53.9% (inactive); under `COc1ccc(/C=C/c2nc(Nc3ccc(S(=O)(=O)Nc4nc(C)cc(C)n4)cc3)c3ccccc3n2)cc1`, 51.8% (inactive).
Under `COC(=O)/C=C1\S/C(=N\NC(=O)c2cc3ccc2/C=C\c2ccc(cc2)/C=C\3)N(c2ccccc2)C1=O` stands 58.5% (inactive).
Regarding `Cc1ccc(NC(C(=O)c2ccccc2)c2ccccc2)cc1` (stereo not given), the growth is 78.9% (inactive).
In the case of `COc1cc2nc(-c3ccc(C(F)(F)F)cc3)cc(OCCCN3CCCC3)c2cc1OC`, the growth is 31.5% (inactive).
Under `CNC(=O)c1cccc(Cn2nc(C)c(NC(=O)c3ccc(COc4ccc(C(F)(F)F)cc4C)cc3)c2C)c1` stands 47.3% (inactive); under `CC(=O)Oc1ccc(/C=N/NC(N)=S)nc1`, 52.7% (inactive).
Under `COc1ccc(NC(N)=NCCCOc2ccc(F)cc2)cc1` stands 86.7% (inactive); under `CCCCCCNC(=O)Oc1ccc(/C(=C(\C)c2ccccc2)c2ccc(OCCCN(C)C)cc2)cc1`, 57.8% (inactive); under `Clc1ccc(-c2ccc(CNCC3CCNCC3)o2)c(-c2ccccc2)c1`, -95.1% (active).
Under `COc1ccc(C(=O)c2cc(C)c(OC)c(C)c2)c(OC)c1N(C(=O)CCl)C(=O)CCl` stands 39.3% (inactive); under `O=C1Nc2cc(Cl)ccc2/C1=C\c1c(-c2ccc(F)cc2)nc2ccccn12`, 28.7% (inactive).
`O=C(/C(=C\c1ccc([N+](=O)[O-])cc1)S(=O)Cc1ccc(Cl)cc1)c1ccc(Cl)cc1` (stereo not given): the growth was 70.4% (inactive).
Under `CCOc1cccc(-c2nc(N)nc(Nc3ccccc3SSc3ccccc3Nc3nc(N)nc(-c4cccc(OCC)c4)n3)n2)c1` stands -25.5% (active); under `COc1cccc(C(=O)NNc2nc(Cl)nc(N3CCN(C(c4ccccc4)c4ccccc4)CC3)n2)c1`, 93.4% (inactive); under `N#C/C(=C\c1ccc(C(F)(F)F)cc1)c1cc2ccccc2[nH]1`, 92.9% (inactive).
Consider `O=C(Cn1c[n+](CC(=O)c2ccc([N+](=O)[O-])cc2)c2ccccc21)Nc1cccc2cccnc12`, for which the growth is 66% (inactive).
Under `Cc1ccc(NS(=O)(=O)c2ccc(-c3cnc(C4CC4)o3)cc2)cc1C(F)(F)F` stands 58% (inactive).
Under `Cc1ccc(/C=C(/C#N)n2nnc3cccc(F)c32)cc1` stands 15.6% (inactive); under `Cn1ccc2c1CC1CN(Cc3ccco3)C(=O)C1C2C(=O)O` (stereo not given), 89.6% (inactive).
Under `O=C(NCCNc1nccc(-c2c(-c3cccc(F)c3)nc3sccn23)n1)c1ccc(Cl)cc1` stands 28.1% (inactive).
For the compound `COc1cc2nc(-c3ccc(C(F)(F)F)cc3)cc(OCCN3CCCCC3)c2cc1OC`, the growth is 54.3% (inactive).
Under `NC(=NCCCOc1ccc(F)cc1)Nc1ccc(Cl)cc1` stands 49.1% (inactive); under `Cc1nc(N)nc(N[C@@H](C)c2nc3cccc(NCc4ccc(C(=O)NO)cc4)c3c(=O)n2-c2ccccc2)n1`, 68.4% (inactive); under `CCCCC/C=C/C(C)=C/C1CC(C)C/C=C/CCC(O)C(OC(N)=O)CCC(C)CC(O)C(C)C(=O)O1` (stereo not given), 64.3% (inactive).
Regarding `COc1ccc(/C=C/c2nc(Nc3ccc(S(=O)(=O)Nc4cc(C)on4)cc3)c3ccccc3n2)cc1`, the growth was 50.3% (inactive).
Under `Cc1nn(-c2ccccc2)c(Oc2c(Cl)cccc2Cl)c1/C=N/N=c1\sc2ccccc2n1C` stands 57.5% (inactive); under `O=C1Nc2cc(-c3cccc([N+](=O)[O-])c3)ccc2/C1=C/c1ccc[nH]1`, 68.6% (inactive); under `COc1ccc(C/C(C)=C(/c2ccc(OCCCN(C)C)cc2)c2ccc(OC(C)=O)cc2)cc1`, 62.2% (inactive).
`NCCCCCCNc1cc(-c2cccc(OC(F)(F)F)c2)nc2ccc(N3CCCC3)cc12`: the growth is -91.5% (active).
